# Tests used:
# Test in all cases: PBM binding z-score (relative to random genomic background probes); higher = stronger binding; sequences stand for … in GC…GCGATTGACAGCGTAGAATGAAGG
# [1] = system: FXR:RXRa (NR concentration 270 nM, RXRa partner concentration 90 nM)
# Procedure, shortened: (§1)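 Binding z-scores take random background probes as their reference. They come from custom Agilent 4×180K protein-binding microarrays incubated 1 h with ligand-free nuclear receptor dimers, with antibodies against each partner (one per run) detecting binding. Scanned fluorescence was regression-normalized.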
# [2] = system: LXRa:RXRa (NR concentration 270 nM, RXRa partner concentration 90 nM)
# Procedure, shortened: as §1
# [3] = system: LXRa homodimer (NR concentration 270 nM)
# Procedure, shortened: as §1
# [4] = system: LXRb:RXRa (NR concentration 270 nM, RXRa partner concentration 90 nM)
# Procedure, shortened: as §1
# [5] = system: LXRb homodimer (NR concentration 270 nM)
# Procedure, shortened: as §1
# [6] = system: PPARa:RXRa (NR concentration 270 nM, RXRa partner concentration 90 nM)
# Procedure, shortened: as §1
# [7] = system: PPARg:RXRa (NR concentration 180 nM, RXRa partner concentration 90 nM)
# Procedure, shortened: as §1
# [8] = system: PPARg:RXRa 270nM:90nM, anti-RXR (NR concentration 270 nM, RXRa partner concentration 90 nM)
# Procedure, shortened: as §1
# [9] = system: PPARg:RXRa 30nM:10nM, anti-RXR (NR concentration 30 nM, RXRa partner concentration 10 nM)
# Procedure, shortened: as §1
# [10] = system: PPARg:RXRa 90nM:30nM, anti-RXR (NR concentration 90 nM, RXRa partner concentration 30 nM)
# Procedure, shortened: as §1
# [11] = system: PPARg:RXRa DBDmut IVT, anti-RXR (DBD mutation: RXRa K156A/R161A, NR concentration 270 nM, RXRa partner concentration 90 nM)
# Procedure, shortened: as §1
# [12] = system: PPARg:RXRa IVT, anti-PPARg (NR concentration 270 nM, RXRa partner concentration 90 nM)
# Procedure, shortened: as §1
# [13] = system: PPARg DBDmut:RXRa IVT, anti-PPARg (DBD mutation: PPARg1 K132A/R137A, NR concentration 270 nM, RXRa partner concentration 90 nM)
# Procedure, shortened: as §1
# [14] = system: PPARg DBDmut IVT, anti-PPARg (DBD mutation: PPARg1 K132A/R137A, NR concentration 270 nM)
# Procedure, shortened: as §1
# [15] = system: PPARg homodimer (NR concentration 180 nM)
# Procedure, shortened: as §1
# [16] = system: PXR:RXRa (NR concentration 270 nM, RXRa partner concentration 90 nM)
# Procedure, shortened: as §1
# [17] = system: PXR homodimer (NR concentration 270 nM)
# Procedure, shortened: as §1
# [18] = system: RARa:RXR (NR concentration 270 nM, RXRa partner concentration 90 nM)
# Procedure, shortened: as §1
# [19] = system: RARa homodimer (NR concentration 270 nM)
# Procedure, shortened: as §1
# [20] = system: RARb:RXRa (NR concentration 270 nM, RXRa partner concentration 90 nM)
# Procedure, shortened: as §1
Sequence,PBM binding z-score [1],PBM binding z-score [2],PBM binding z-score [3],PBM binding z-score [4],PBM binding z-score [5],PBM binding z-score [6],PBM binding z-score [7],PBM binding z-score [8],PBM binding z-score [9],PBM binding z-score [10],PBM binding z-score [11],PBM binding z-score [12],PBM binding z-score [13],PBM binding z-score [14],PBM binding z-score [15],PBM binding z-score [16],PBM binding z-score [17],PBM binding z-score [18],PBM binding z-score [19],PBM binding z-score [20]
ACTAGTTGGTCGGCTGAGGTCACACACAATTCGG,3.37,2.69,1.73,2.93,0.679,3.59,1.43,2.08,0.45,1.51,0.828,2.09,0.508,0.979,2.33,5,2.11,4.72,1.23,3.08
ATCTCTAGGTAAAAGTTCAGTGATTCCCGAGGAT,0.618,1.07,1.4,0.613,0.691,4.08,7.48,7.11,7.32,8.09,2.14,3.78,1.64,0.678,1.31,1.97,1.49,1.61,0.97,2.32
CCTACTAGGTCAATGGTCAGCTAAAGCAGCTCGC,3.38,2.41,0.529,1.87,0.47,4.62,8.83,7.23,6.92,7.71,7.63,7.77,2.1,1.05,2.62,1.26,0.377,1.95,0.521,3.89
CCTAGTTGGTCAGGAGGTCACACTCCGGATATGA,3.59,3.48,2.22,3.31,0.86,3.98,3.28,4.03,1.65,3.38,2.49,3.68,0.158,0.204,4.17,4.23,1.2,4.82,1.53,3.72
ACTATTAGTTGAGACGAGGGCAAGCGATAGGTTG,0.338,-0.125,-0.12,-0.138,-0.0702,0.257,0.699,0.134,0.381,0.467,0.296,0.365,0.712,0.625,0.663,1.05,0.306,0.73,0.56,0.659
CCTACTGGGCCAAGGTCATTGTTCAGTCAAAGCA,2.83,3.04,1.28,2.99,-0.347,4.06,3.84,4.26,1.73,3.71,3.1,4.53,1.57,-0.159,3.54,3.62,1.49,3.79,-0.126,3.25
CCTTACGGGTCACTCCAGGTTATAGCATCGGAGT,4.9,7.65,1.97,5.36,0.226,4.64,3.53,3.74,1.18,2.57,2.98,3.86,-0.0737,-0.285,1.64,4.79,0.216,3.49,0.27,3.6
TCTGCTAGGTCAACCATGGTCAGCTAATCTGCTA,4.32,3.21,-0.0391,2.21,0.102,3.52,2.98,3.44,2.15,2.95,4.75,4.6,-0.545,-0.0168,1.65,2.47,-0.872,2.3,-0.434,4.21
CCTGACGGGTCAAGGTTATAGCACGGGTGGTACG,4.36,2.88,0.0717,2.21,-0.369,4,2.54,2.92,0.472,1.61,0.0106,1.52,-0.561,-0.647,1.94,2.74,0.233,3.65,0.717,3.78
CTACCAAGGTGAACAAGATCGTTGATTACTATTC,0.605,0.479,-0.171,0.709,-0.457,1.31,0.756,0.973,0.161,0.606,2.44,2.36,0.247,0.79,0.484,0.24,-0.209,0.949,0.706,1.48
GCTTGTAGATCAAGGTTAGGAAAGACTAAGCTAA,-0.51,-0.347,-0.468,-0.37,-0.511,0.626,0.0578,0.548,-0.199,0.557,1.45,0.637,-0.619,0.0428,-0.189,-0.276,-0.422,-0.0199,-0.3,0.336
AACTCTAGGTAAGACTCAGTTCAGTGAAGAACGC,-0.314,-0.0738,0.141,-0.191,-0.311,0.00216,0.00417,-0.304,-0.237,-0.258,1.6,0.848,0.278,-0.04,0.345,0.534,0.651,0.155,0.797,0.272
TAAACAGGGTCAAAGGCCAGAGTACGAATGTCGA,7.35,5.57,0.675,4.69,1.48,6.49,9.15,8.05,6.91,8.47,3.53,5.43,2.69,2.41,3.24,4.51,0.672,6.19,0.87,4.33
ATCTCTATGTAAGACTCAGTTCAGTGAAGAACGC,-0.0618,0.138,0.304,-0.0643,0.391,-0.231,0.076,-0.0831,-0.162,-0.281,-0.194,-0.197,0.298,1.3,0.674,0.52,1.01,0.0686,0.753,0.0321
CGTCCGAGGTCAGCAGGTCAGTGAAAGCGACGTG,6.67,4.61,0.517,3.78,0.00416,5.44,5.32,5.3,1.73,4.16,3.37,4.16,0.747,0.472,4.76,4.43,0.531,5.55,1.59,5.15
GCTAGGTGGTCAGTAAAAGGTCACACACCGGTCG,3.63,4.57,4.44,4.2,0.699,4.56,2.78,4.14,1.72,3.51,0.659,2.52,0.634,0.226,4.93,5.02,1.22,5.97,2.31,4.34
GCAGACAGGTGAAACGCAGGTAACTCAGGGTGGC,-0.388,0.00311,-0.515,-0.48,-1,0.864,0.383,-0.117,-0.52,-0.467,0.989,0.639,-1.03,-0.587,-0.666,-0.437,-0.625,0.284,-0.853,0.575
CGTCCAAGGACAGAGAGGTCAGTGAATGCCGAGT,1.59,1.6,1.09,1.72,-0.627,2.13,0.584,0.665,-0.328,-0.223,0.0804,0.561,-0.629,-1.01,1.79,3.01,3.16,2.48,0.679,3.33
TAGCCTAGGTCAGCTCGGGCCAGTATACGCTATA,2.43,1.05,-0.68,0.599,-1.22,1.66,0.605,0.958,-0.317,0.418,1.01,1.73,-1.19,-1.03,0.105,1.77,-0.949,1.39,-0.994,3.65

# Source: the supplement of paper PMC6555819
